Molecules are shown by their SMILES. “And” between values parts separate entries of the source, which are not always exact repeats. Identical values can stand only once. Inconclusive results are not listed. Some compounds were tested as several samples or in several runs, with calls that do not always agree. The source made the active and inactive calls. Unless noted, the call rests on the fitted dose curve; in most records, active means well fitted curve in the direction sought with a large enough effect in the repeat runs; inconclusive means weak or mixed curves; inactive means no such curve, though single readings can be large; an effect the other way counts as inactive or inconclusive.

Assay [1] is described as follows: qHTS assay to identify small molecule agonists of H2AX (AID 1224845; active means well fitted activation curve with a large enough effect in the signal ratio in the repeat runs, not every such curve was filed as active; the % refers to the signal ratio). The method in brief:
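Wild-type CHO-K1 cells plated overnight, then exposed 3 hr at 37C to compounds at 15 concentrations (0.76% DMSO). Lysed, then HTRF anti-pH2AX(S139)-cryptate/anti-H2AX-d2 detection after 24 hr at room temperature; emissions 665 and 620 nm.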

The nature of assay [2]: qHTS assay to identify small molecule agonists of the estrogen related receptor (ERR) signaling pathway from Tox21 library (AID 1224849; calls by dose curve; further: nearly all actives have a fitted effect of over 15% in size). To be noted: ERR reporter cell line, ONE-Glo luciferase, 18 h. In a few lines:
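Quantitative HTS in agonist format: NTP ERR cell line, compounds transferred in DMSO after 6 h plating, 18 h incubation at 37 C, ONE-Glo luminescence endpoint.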

Assay [3] can be described thus: qHTS RealTime-Glo MT Cell Viability Assay in HepG2 cells - 24 hour (AID 1224867). Further: nearly all actives have a fitted effect of over 50% in size. The method in brief: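 Tox21 10K library screened in qHTS format on HepG2 cells carrying RealTime-Glo reagents. Compounds were added after a 5 h preincubation, and the luminescent signal from continuous culture was measured repeatedly during 40 h treatment.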
The nature of assay [4]: qHTS RealTime-Glo MT Cell Viability Assay in HEK293 cells - 32 hour (AID 1224868). Further: nearly all actives have a fitted effect of over 50% in size. Further: potency means the concentration at half of the fitted maximal effect. The method in brief: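 Luminescence generated by NanoLuc from substrate produced by living HEK293 cells served as the viability signal. Each value reflects the reading at its stated time point during continuous 40 h compound exposure at 37 C.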
The nature of assay [5]: A CellTox Green Cytotoxicity Assay to monitor cytotoxicity in HEK293 cells - 0 hour (AID 1224869). Further: nearly all actives have a fitted effect of over 50% in size. Further: potency means the concentration at half of the fitted maximal effect. In a few lines: (§1)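 Dead-cell fluorescence measured kinetically: asymmetric cyanine dye, HEK293, 600 cells/well, 5 h settle, 23 nL cpd/DMSO, 37 C, reads 0–40 h every 8 h.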
The nature of assay [6]: qHTS RealTime-Glo MT Cell Viability Assay in HepG2 cells - 40 hour (AID 1224870). Further: nearly all actives have a fitted effect of over 50% in size. Further: potency means the concentration at half of the fitted maximal effect. In a few lines: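 HepG2 cells mixed with RealTime-Glo MT reagents (NanoLuc plus cell-permeant prosubstrate) were seeded at 600 cells/well, incubated 5 h at 37 C/5% CO2, then pinned with compounds in DMSO; nonlytic luminescence tracked viability during 40 h treatment.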
A short description of assay [7]: A CellTox Green Cytotoxicity Assay to monitor cytotoxicity in HEK293 cells - 40 hour (AID 1224871). Further: nearly all actives have a fitted effect of over 45% in size. Further: potency means the concentration at half of the fitted maximal effect. The method in brief:
as §1

Assay [8] in a line: qHTS assay to identify small molecule agonists of the hypoxia (HIF-1) signaling pathway (AID 1224846; active means well fitted activation curve with a large enough effect in the signal ratio in the repeat runs, not every such curve was filed as active; the % refers to the signal ratio). The method in brief:
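Agonist mode reporter screen. ME-180 cells stably expressing bla under HRE control received test compounds in DMSO for 17 hrs (37C, 5% CO2), and beta-lactamase activity was then detected with the CCF4-AM FRET substrate.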

The nature of assay [9]: qHTS assay to identify small molecule agonists of H2AX - cell viability counter screen (AID 1224847; calls by dose curve; further: top concentration of the series differs between compounds; nearly all actives have a fitted effect of over 30% in size). The method in brief: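 Wild-type CHO-K1 cells (10% FBS medium) were plated overnight at 37C, exposed to compounds at 15 concentrations for 3 hr at 37C (0.76% DMSO final), and viability was read as CellTiter-Glo luminescence after 30 min at room temperature.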
Assay [10] can be described thus: qHTS assay to identify small molecule antagonists of the estrogen related receptor (ERR) signaling pathway from Tox21 library (AID 1224848). Further: nearly all actives have a fitted effect of over 50% in size. In a few lines:
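First, 2,000 ERR cells per well were plated and held 6 h at 37 C/5% CO2. Next, compounds in DMSO were pinned in and left 18 h at 37 C. Finally, ONE-Glo was added and luminescence read after 30 min at room temperature.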
On the % scale 0 is the no-effect control and ±100 the full control effect.

Consider `COC(c1ccccc1)(c1ccccc1)[C@H](Oc1nc(C)cc(C)n1)C(=O)O`, for which the Potency result in assay [1], in assay [3], in assay [4], in assay [5], in assay [6] and in assay [7] was “inactive” each time. Also, the activity change, positive = activation in assay [2] (at 42.5 µM (top of the series)) was 0.278% (inactive).

Take `CCCCOCCOC(=O)c1ccccc1C(=O)OCCOCCCC`: the Potency result in assay [8], in assay [3], in [4], in [5], in [6] and in assay [7] was “inactive” in each case. Moreover, in assay [2] (at 92.4 µM (top of the series)), the activity change, positive = activation was -34.9% (inactive) and -38.2% (inactive).

Consider `CCOc1ccccc1C(N)=O`, for which the Potency result in assay [1], in assay [3], in [4], in assay [5], in assay [6] and in assay [7] was “inactive” in each case.

On to `COC(=O)c1cccc(C(=O)OC)c1`, for which the Potency entry in assay [8], in assay [3], in assay [4] and in assay [6] was “inactive” each time. For the same compound, the Potency entry in assay [5] is “inactive and 43.6 µM (active)”; in assay [7], “inactive and 38.9 µM (active)”.

For the compound `CCC(=O)/C=C/C1C(C)=CCCC1(C)C` (centres undefined), the Potency entry in [8], in assay [9], in assay [3], in [4], in assay [5] and in assay [6] was “inactive” throughout. For the same compound, the Potency in assay [7] was 49.1 µM (active) and inactive.

Turning to `O=Cc1ccc(Cl)cc1`, the Potency result in assay [9], in assay [10], in [3], in [4], in [5] and in [6] was “inactive” in each case. Also, in [7], the Potency entry is “inactive”. In [2] (at 92.4 µM (top of the series)), the activity change, positive = activation was -1.47% (inactive).

On to `C#CC(C)(CC)OC(=O)c1ccccc1C(=O)O` (centres undefined), for which the Potency entry in assay [8], in [3], in [4], in assay [5], in assay [6] and in assay [7] was “inactive” throughout. Also, the activity change, positive = activation in assay [2] (at 42.5 µM (top of the series)) is 0.513% (inactive).

Take `CC(C(O)c1ccc(O)cc1)N1CCC(Cc2ccccc2)CC1` (centres undefined): the Potency result in assay [9], in assay [10], in assay [3], in assay [4], in [5] and in [6] was “inactive” in each case. The Potency entry in [7] was “inactive”. Also, the activity change, positive = activation in assay [2] (at 42.5 µM (top of the series)) is -0.85% (inactive).

For `CCCCC(CC)COC(=O)CC(C(=O)OCC(CC)CCCC)S(=O)(=O)O` (centres undefined), the Potency entry in assay [1], in assay [3], in assay [5] and in assay [6] was “inactive” each time. Further, in [7], the Potency was 24.5 µM (active).

As to `NCCO`, the Potency entry in assay [8], in assay [9], in assay [3], in assay [4], in assay [5] and in assay [6] was “inactive” each time. The Potency entry in [7] was “inactive”.

For the compound `CCCCC/C=C/CC1CC(=O)OC1=O` (centres undefined), the Potency entry in assay [8], in assay [10], in [3], in [4], in [5] and in assay [6] was “inactive” in each case. Further, the Potency result in assay [7] was “inactive”. Besides, the activity change, positive = activation in assay [2] (at 92.4 µM (top of the series)) is 5.46% (inactive).

As for `c1cc(C(c2ccc(OCC3CO3)cc2)C(c2ccc(OCC3CO3)cc2)c2ccc(OCC3CO3)cc2)ccc1OCC1CO1` (centres undefined), the Potency entry in assay [8], in [9], in assay [10], in assay [3], in [4] and in [5] was “inactive” in each case. In addition, the Potency entry in assay [6] and in [7] was “inactive” each time. The activity change, positive = activation in [2] (at 92.4 µM (top of the series)) is -18.6% (inactive) and 0.394% (inactive).

Take `CC(=O)Nc1ccc(C(=O)CCl)cc1`: the Potency result in assay [1], in [3] and in assay [5] was “inactive” in each case. Also, the Potency result in assay [4] is “inactive and 24.5 µM (active)”; in assay [6] it was “inactive and 24.5 µM (active)”; in [7] it was “inactive and 15.5 µM (active)”.

As for `O=C(Oc1ccccc1)c1ccccc1O`, the Potency result in [8], in assay [9], in assay [3], in assay [4], in assay [5] and in assay [6] was “inactive” in each case. Also, the Potency entry in assay [7] was “inactive”.

Turning to `CC(C)CCOCc1ccccc1`, the Potency result in [8], in [9], in assay [3], in assay [4], in assay [5] and in assay [6] was “inactive” in each case. In addition, the Potency entry in assay [7] is “inactive”. The activity change, positive = activation in assay [2] (at 92.4 µM (top of the series)) was 4.72% (inactive).

Take `CCC(CO)(CO)COCC(CC)(CO)CO`: the Potency entry in assay [9], in assay [10], in assay [3], in [4], in [5] and in [6] was “inactive” throughout. The Potency result in assay [7] was “inactive”. Moreover, in assay [2] (at 92.4 µM (top of the series)), the activity change, positive = activation is 6.39% (inactive).
